Experimental data published in PubChem BioAssay (NCI).
Compounds without any hit were thinned out: in the full panel of roughly 83,000, 20% have a hit.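 48-hour exposure, single concentration, 96-well plates; percent growth endpoint where 0 means no net growth. Active: below 10.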 A number with no mark means an inactive call. Activity calls are given as the source filed them.

Each compound was assayed on NCI-H23 lung (assay: NCI-60 one-dose screen, 48 h (100 = growth as untreated, 0 = no growth, -100 = all killed)). Conditions: 10 µM unless noted.

Row | Structure (SMILES) | growth
1 | COc1ccc(C2C(C#N)=C(/N=C/c3ccc(Cl)cc3)Oc3c2sc2c(C)cccc32)cc1 (stereo not given) | 26.2%
2 | CN1CC[C@@H]2[C@@]3(C)CC[C@H](O)C(C)(C)[C@@H]3CC[C@@]2(C)[C@]2(C)CC[C@@]3(CO)CCC(C)(C)C[C@@H]3C12 (stereo not given in full) | 90.7%
3 | Clc1ccc2c(N/N=C/c3c[nH]c4ccccc34)ccnc2c1 | -88.2% (active)
4 | O=c1c2cc(-c3ccc(F)cc3F)ccc2n(Nc2ccccc2)c(=O)n1-c1cccc(C(F)(F)F)c1 | 2.36% (active)
5 | NC1[C@H]2CN(c3cnc(C(=O)Nc4cc(F)cc5cccnc45)cn3)C[C@@H]12 (stereo not given in full) | 84.5%
6 | CCOC(=O)c1cccc(NC2=C(Cl)C(=O)c3nc(C)ccc3C2=O)c1 | 65.2%
7 | O=C(CSc1nnc(-c2cccs2)n1-c1ccccc1)Nc1ccccc1 | 86%
8 | CCc1cc2c(cc1Cl)nc1c(=O)[nH]c(=O)nc-1n2CCOCC(C)C | 67.7%
9 | Cc1csc(/N=C(N)/N=C(\N)c2cccc(C#N)c2)n1 | 84.5%
10 | Clc1ccc(CSc2nnc(-c3ccc(Cl)cc3)n2-c2ccccc2)cc1 | 79.8%
11 | C#Cc1nc(C(=O)NCCCCCCC(=O)NO)cs1 | -74.6% (active)
12 | CCCNNC(=O)c1ccc(-c2ccc(NC(=O)CCCCCCC(=O)N[C@H](C(=O)N3C[C@H](O)C[C@H]3C(=O)N[C@@H](C)c3ccc(-c4scnc4C)cc3)C(C)(C)C)cc2)cc1 | 37.3%
13 | CN1CCN(c2ccc(Nc3nc(NCCNC(=O)c4ccccc4)c4sccc4n3)cc2)CC1 | 74.2%
14 | COc1cc2c3c(cc4c5c(ccc4c3c1OC)OCO5)N(CCN(C)C)C2=O | -17.8% (active)
15 | N#Cc1c(-c2cccs2)cc(-c2cnccn2)nc1SCC(=O)N/N=C/c1ccc(Cl)cc1 | 100%
16 | COC(=O)c1cccc(NC2=CC(=O)C(C)=C(C)C2=O)c1 | 63.9%
17 | C#Cc1nc(/C=C/CCCCCCC(=O)NO)cs1 | -34.2% (active)
18 | CC(=O)Nc1nc(C)c(-c2csc(Nc3ccccc3)n2)s1 | 35.2%
19 | CC1=C(C)C(=O)C(Nc2ccc3c(c2)OCO3)=C(Br)C1=O | 90%
20 | N#Cc1cccc(-c2cc(-c3ccc4c(c3)OCCO4)[nH]n2)c1 | 50%

Row | Structure (SMILES) | growth
21 | COc1ccc2c(c1)c(-c1nc(N)nnc1-c1c[nH]c3ccccc13)cn2C | 47.7%
22 | CC1(C)CC[C@]23CC[C@]4(C)[C@H](CC[C@@H]5[C@@]6(C)CC[C@H](N)C(C)(C)[C@@H]6CC[C@]54C)[C@H]2[C@H]1OC3 | 88.8%
23 | Fc1cccc(Cl)c1/C=N/Nc1nc(N/N=C/c2c(F)cccc2Cl)nc(N2CCCCC2)n1 | 44.8%
24 | Cc1ccccc1N1CCN(C2=C(Cl)C(=O)c3ncccc3C2=O)CC1 | 38.1%
25 | CC(=O)OC[C@@]12Oc3c(cccc3-c3ccc(O)c4c3O[C@]3(COC(C)=O)C(=C4O)C(=O)C[C@H](C)[C@@H]3OC(C)=O)C(O)=C1C(=O)C[C@H](C)[C@@H]2OC(C)=O | 2.54% (active)
26 | COc1ccc(CC(C)=C(c2ccc(OCCN3CCCC3)cc2)c2ccc(OCCN3CCCC3)cc2)cc1 | -82.4% (active)
27 | CNC(=O)c1cc(N2CCc3cc(NC(=O)Nc4ccc(N5CCOCC5)c(C(F)(F)F)c4)ccc32)ccn1 | 18.7%
28 | CN(C)CC(=O)Nc1nc(-c2cccc(NS(=O)(=O)c3cccc4c(N(C)C)cccc34)c2)cs1 | 75.6%
29 | NCCNC(=O)c1cccc(COc2ccccc2NC(=O)c2cc(Cl)c(Cl)[nH]2)c1 | 98.1%
30 | COc1cccc2c1C=CC1(O2)Oc2cccc(OC)c2C=C1C (stereo not given) | 34.8%
31 | COc1ccc(-c2c(C(N)=O)c(N)n(Cc3nc4ccccc4[nH]3)c(=O)c2C#N)c(OC)c1 | 93.1%
32 | NC1C2CCC1CN(c1cnc(C(=O)Nc3cc(F)cc4cccnc34)cn1)C2 (stereo not given) | 75.1%
33 | COc1ccc2c(c1)c(-c1nnc(N)nc1-c1c[nH]c3ccc(F)cc13)cn2C | 44.6%
34 | COc1ccc([C@H]2C(=O)N(c3cc(OC)c(OC)c(OC)c3)[C@@H]2c2ccc(OC)c(O)c2)cc1 | 24.4%
35 | CCOC(=O)c1cnc2c(-c3ccc(Cl)c(Cl)c3)cnn2c1 | 82%
36 | Oc1[nH]c2ccc(Cl)cc2c1N=Nc1nc(N=Nc2c(O)[nH]c3ccc(Cl)cc23)nc(N2CCOCC2)n1 | 17.2%
37 | CCC1=Cc2c(OC)cccc2OC12C=Cc1c(OC)cccc1O2 (stereo not given) | 39.7%
38 | CCCC/C(=C\c1ccc(O)c(O)c1)C(=O)NC(Cc1ccccc1)C(=O)C(=O)NCCc1ccc(OC)cc1 (stereo not given) | 92.2%
39 | CC/C(=C(/c1ccc(Cl)cc1)c1ccc(OCCN)cc1)c1ccccc1 | 96%
40 | Cc1ccc(S(=O)(=O)c2nc(-c3ccc(F)cc3)oc2S(C)(=O)=O)cc1 | 71.2%
